aSyn 5UTR act = Activators via SNCA 5'UTR binding, MLPCN; alpha-synuclein 5'UTR reporter, activators screen; activity score, % (tested at 7.5 µM), hits read low; hit rate 7.1% among 300,000; in the data active = activity score below about -60%
A number is an active result; 0 = inactive. The list is a sample of the results.

SMILES	aSyn 5UTR act
Cc1coc2c1C(=O)C(=O)c1c-2ccc2c(C)cccc12	-64.2
O=C(Nc1ccccc1)C1=C[C@@H](c2ccc3c(c2)OCO3)C[C@@H](OCCCCO)O1	-111.9
CC(=O)c1c(C)[nH]c(C(=O)Nc2nc(C)cs2)c1C	0
O=C(NCCSc1ccccc1)c1ccccc1	-191
O=C(/C=C/c1ccoc1)c1ccccc1O	-76
CCc1ccc(-c2cc3c(=O)n(CC(=O)NCc4ccccc4F)ncn3n2)cc1	-70.1
O=c1c2ccccc2c(C=Nc2ccc(O)cc2)c(O)n1Cc1ccccc1	-111
COc1ccc(C(=O)Nc2ccc(NC(=O)c3ccccc3OC)nc2)cc1	-95.9
COCCCNCCCCOc1ccc(OCc2ccccc2)cc1	-69.2
CCC(=O)c1ccc(N2CCCCCC2)c(F)c1	-133.2
CCCC(=O)Nc1nc2ccc(OC)cc2s1	-133
CCc1cc(C(=O)NNC(=S)NC2CCCCC2)cs1	-87
CC1(C)N=C(N)N=C(N)N1c1ccc(OCCCOc2ccccc2)c(Cl)c1	0
O=C(Nc1ccn(-c2ccccc2)n1)c1ccc(Cl)cc1	-136
O=C(CSc1ncnc2ccccc12)c1cccs1	-137
Cc1cc(C(=O)CSc2nc3ccccc3o2)c(C)n1CC1CCCO1 (configuration not stated)	-138
Cc1ccc2nc3c(nc2c1)-c1ccccc1C3=O	-65
COCCn1c(C)cc(C(=O)COC(=O)c2ccccc2Br)c1C	0
c1ccc(CCNc2ncnc3sccc23)nc1	-86
CCCc1n[nH]c2c1/C(=N/O)CC(c1ccccc1)C2 (configuration not stated)	0
COCCCNc1nc(N)c([N+](=O)[O-])c(Nc2cc(OC)ccc2OC)n1	0
COc1ccc(NC(=O)c2ccccc2F)cc1Cl	-156.2
O=C(/C=C/c1ccc(O)c(O)c1)OCCc1ccccc1	-131
COc1cccc(CNC(=O)Cc2ccc(NC(=O)C3=C(C)OCCS3)cc2)c1	-79.6
COc1cccc(NC(=O)Nc2ccc3c(c2)OCO3)c1	-111
SMILES	aSyn 5UTR act
Nc1c(C(=O)Nc2cccc(C(=O)O)c2)sc2nc3c(cc12)CCCC3	0
COc1cc(OC)cc(C(=O)Nc2nc3ccccc3[nH]2)c1	-189
Cc1ccc(NC(=S)N2CCCC2)cc1	-64
Cc1cc(-c2nnc(CSc3nnc(NC(=O)c4ccc(C(C)(C)C)cc4)s3)o2)ccc1[N+](=O)[O-]	-110.3
COc1nc(-c2ccccc2)ccc1-c1noc(C)n1	-111.7
CCCc1cc(C(=O)Nc2ccc(F)cc2F)no1	-116.0
Cc1ccc2c(c1)sc[n+]2Cc1ccccc1	-256
Cc1[nH]nc(SCC(=O)N2CCCCC2)c1[N+](=O)[O-]	-92
Cc1cccc(-c2nc(C#N)c(NC3CCCCC3)o2)c1	-171.2
CC(=O)c1ccc(NS(=O)(=O)c2c(C)cc(C)cc2C)cc1	-102.0
O=C(NCCc1cccc(Cl)c1)c1cccnc1	-84
O=C(CSc1nnc(NC(=O)c2ccccc2Cl)s1)Nc1ccc2c(c1)oc1ccccc12	-143.6
Cc1ccc(C(=O)NCCSC(C)(C)C)cc1[N+](=O)[O-]	-119
NS(=O)(=O)c1cccc(NC(=O)Nc2ccc(Cl)cc2)c1	-91.9
CN1CCc2nc(SCC(=O)Nc3ccc(Cl)cc3)c(C#N)cc2C1	-65
COc1ccc2[nH]c(=O)c(CN(Cc3cccs3)S(=O)(=O)c3c(C)ccc4nsnc34)cc2c1	0
O=C(Cc1cccs1)N/N=C/C(Cl)=C/c1ccccc1	-192.5
Cc1cc(-c2nnc3n2N=C(c2ccc(F)cc2)CS3)n[nH]1	-77
Cc1ccc2c(c1)C(=NC1CCCCC1)c1cc3ccccc3nc1-2	-206
N#CCOc1ccccc1/C=C/c1nc2ccccc2c(=O)[nH]1	-115
Cc1ccc(C)c(NC(=S)N=Nc2c(O)n(C)c3ccc(S(=O)(=O)N4CCOCC4)cc23)c1	0
N#Cc1cnc(Nc2nc3ccccc3o2)nc1-c1ccccc1	-72
CCC(=O)Nc1nc2ccccc2n1Cc1ccc(C)cc1	0
Nc1c(-c2ccc(Cl)cc2)cnn1-c1cccc(C(F)(F)F)c1	-102
CCOc1ccc(NC(=O)c2cccnc2C(=O)O)cc1	-109
SMILES	aSyn 5UTR act
CC1CC(C)(C)NC(=S)N1CCCC(=O)Nc1ccc2c(c1)OCCO2 (configuration not stated)	-91
Cc1ccc2cc(CCNC(=O)c3ccco3)c(=O)[nH]c2c1	-143
CN(Cc1ccccc1)C(=O)C(C(=O)c1ccc(F)cc1)n1cc(Cl)ccc1=O (configuration not stated)	-67
CC(C)Oc1ccc(Nc2ncnc3ccccc23)cc1	-136
Nc1ccc(-n2cnc3cc([N+](=O)[O-])ccc32)cc1	-66
CN(C)c1cccc(C(=O)NNC(=S)NC2CCCC2)c1	-64
O=C(NC(=S)Nc1ccc2[nH]ncc2c1)c1ccccc1	-115.0
CCCNS(=O)(=O)c1cccc(C(=O)OCc2cc(=O)oc3cc(OC)ccc23)c1	-96.6
CCc1cccc(NC(=O)c2cnn(-c3ccccc3)c2C)c1	-144
CCCn1c(NC(=O)c2ccc([N+](=O)[O-])o2)nc2ccccc21	-88.5
O=C(Nc1ccc2c(c1)OCO2)N1CCN(c2ccccc2)CC1	-195
Cc1ccc(-c2nc3ccccn3c2C=O)cc1	-107.9
O=C(CSc1nnc(-c2ccc(OC(F)F)cc2)o1)N1CCOCC1	-67.0
CCCOc1ccc(/C=N/Nc2ccc(C(=O)O)cc2)c(OCCC)c1	-109
CC(C)C(=O)Nc1cccc(-c2csc(-c3ccccc3)n2)c1	-70
O=C(NCC1CCCO1)c1cc2ccccc2cc1O (configuration not stated)	-125.2
CCOC(=O)c1sc(=NC(=O)c2ccccc2Br)n(C)c1C	-101
Cc1ccc(OCc2cc(C(=O)N3CC4C[C@@H]5CC3C[C@H](C4)C5)no2)cc1C	-111
O=C(O)CCC(=O)Nc1ccccc1C(=O)NCCc1ccccc1	-78
C/C(=N\Nc1nc2ccccc2s1)c1ccc2c(c1)OCO2	-175.5
CN(/N=C/c1ccncc1)c1cnc2ccccc2n1	-205.7
O=C(CSc1nc2ccc(Cl)cc2[nH]1)c1cccs1	-113
c1ccc(CSc2ccc(-c3cccnc3)nn2)nc1	-77.7
CC(=O)/C=C/c1ccccc1Oc1c(F)c(F)nc(F)c1F	-93.7
CNC(=O)c1c(NC(=O)c2nc3ccccc3s2)sc2c1CCC2	-256
SMILES	aSyn 5UTR act
CCc1ccc2oc(-c3ccc(OC)cc3)cc(=Nc3c(C)n(C)n(-c4ccccc4)c3=O)c2c1	-77
CC1(C)CC(=O)c2cnc(N3CCN(c4ccccc4)CC3)nc2C1	-61.5
S=C(Nc1ccccc1)Nc1ccc2cn[nH]c2c1	-75
Cc1ccc2nc(NC(=O)CSCC(=O)OCC(=O)c3ccccc3)sc2c1	0
COc1ccc2nc(Nc3ccccc3OC)sc2c1	-154
CC1CCCN(c2ccc(C(=O)NCC3CCCO3)cn2)C1 (configuration not stated)	-88
COCCCNc1nc(N)c([N+](=O)[O-])c(NC2CCCCC2)n1	0
O=C(CCNc1ccc(Cl)cc1)c1cccs1	-89
Cc1nc2ccc(NC(=S)NCc3ccccc3)cc2nc1C	-80
O=C1CC(c2ccccc2F)c2cc3c(cc2N1)CCC3 (configuration not stated)	0
O=C(N/N=C\c1c(O)ccc2ccccc12)c1ccc(O)cc1	0
COc1ccccc1NC(=O)c1ccc(-c2ccccc2[N+](=O)[O-])o1	-125
CN1CCN(c2ccc(C(=O)c3ccc(F)cc3)cc2)CC1	-133.0
Cc1cc(C)n2nc(-c3cccc(Br)c3)cc2n1	-114
C/C(=N\NC(=O)c1cc(C2CC2)nc2ccccc12)c1ccc(O)cc1O	0
CCCCc1nc2cc(C(=O)N3CCC(O)CC3)ccc2o1	-83
COc1ccc(Oc2nnnn2-c2ccccc2)cc1	-87
